Data reported in PubChem BioAssay AID652068 (The Scripps Research Institute Molecular Screening Center, 2013).
Several values for one entry are separate records, joined by “and”; a condition that tells them apart may be missing. Equal entries are not always repeated. The campaign covered roughly 4,300 compounds. About 4,000 (93%) were called active.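 The calls were made as follows: active = inhibition above its plate's cutoff, the mean test-well inhibition plus 3 SD (cut at about 4.8% in these data); inactive = the rest.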 The set was probably picked from earlier hits. Only a sample is shown.

Experiment: displacement of TO-PRO-1 from CAG DNA duplex, counter-screen for rCAG RNA repeat binder project, biochemical, fluorescence, TO-PRO-1 dye, d(CAG) DNA oligo (AID 652068);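 also: 0% = DNA dye mix with DMSO and 100% = 100 µM mitoxantrone; hits displace the dye from DNA and so lower well fluorescence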
Conditions: d(CAG) DNA oligo TO-PRO-1 dye displacement, at 3 µM, hits give high values

Compound	inhibition
O=C(O)c1ccc(NN=CC2=C(N3CCOCC3)/C(=C/c3ccccc3)CC2)cc1	30.8% (active)
CC[C@@H](C)[C@H](NC(=O)CCc1c(C)c2cc3c4c(oc3c(C)c2oc1=O)CCCC4)C(=O)O	14.9% (active)
O=c1ccc2c(-c3ccccc3S(=O)(=O)O)c3ccc(O)c(O)c3oc-2c1O	69.2% (active)
CC(Oc1ccc2c(-c3ccccc3)cc(=O)oc2c1)C(=O)NC(Cc1c[nH]c2ccccc12)C(=O)O (stereo not drawn)	16.9% (active)
Cc1cccc(C)c1NC(=O)C(c1ccc(C(F)(F)F)cc1)n1c(=O)c(-c2ccco2)nc2ccccc21 (stereo not drawn)	7.75% (active)
Cc1sc(NC(=O)c2ccc3ncsc3c2)c(C(N)=O)c1C	7.12% (active)
O=C1/C(=C/c2ccc(F)cc2)SC(=S)N1NS(=O)(=O)c1ccccc1	11.9% (active)
O=C(N/N=C/c1cccnc1)c1cc2ccccc2cc1O	4.9% (active)
NC(c1ccccc1)c1csc(NC(=O)Nc2cccc(C(F)(F)F)c2)n1 (stereo not drawn)	15.2% (active)
Cc1cc(C)c2nc(-c3cccnc3)cc(C(=O)Nc3ccc(S(=O)(=O)Nc4onc(C)c4C)cc3)c2c1	58.6% (active)
CC(C)(C)C1C/C(=C/c2ccco2)C(=O)/C(=C/c2ccco2)C1 (stereo not drawn)	17.1% (active)
O=C(Nc1nncs1)c1ccccc1NS(=O)(=O)c1cccs1	6.44% (active)
Cc1ccccc1S(=O)(=O)N1[C@@H](c2cccc(Cl)c2)C(C(=O)O)=CC[C@H]1c1ccc(Cl)cc1	53.5% (active)
COC(=O)c1sccc1NC(=O)CSc1ccccc1NS(=O)(=O)c1cc(Cl)ccc1Cl	32.6% (active)
CCOc1cc(C(=O)Nc2ccc(S(=O)(=O)Nc3cnc4ccccc4n3)cc2)cc(OCC)c1OCC	26.9% (active)
CC(C)c1ccc(Nc2nnc(SCC(=O)c3nnc(-c4ccccc4)o3)s2)cc1	27.2% (active)
O=C(Nc1ccc(S(=O)(=O)Nc2nccs2)cc1)c1cc(-c2ccncc2)nc2ccccc12	29.6% (active)
O=C(Cc1ccccc1)Nc1ccc(C(=O)Nc2ccccc2C(=O)O)cc1	10.5% (active)
Cc1ccc(-n2c(SCC(=O)Nc3ccc(S(=O)(=O)Nc4nccs4)cc3)nnc2-c2ccncc2)cc1	35.9% (active)
Fc1cccc(Cc2c(-c3cccc(Cl)c3)nc3ccc(Br)cn23)c1	12.8% (active)
NC(=O)c1c(Nc2nc3c(F)cccc3s2)sc2c1CCCC2	14.3% (active)

Compound	inhibition
Cc1ccc2nc(N3C(=O)C(O)=C(C(=O)c4ccco4)C3c3cccc(O)c3)sc2c1 (stereo not drawn)	37.6% (active)
CCN1C(=O)/C(=C2/Sc3ccccc3N2CCCS(=O)(=O)O)SC1=S	7.23% (active) and 13.9% (active)
CCOc1cc(C)ccc1OCc1nnc(SCC(=O)Nc2cccc(C(=O)O)c2)n1-c1ccccc1	11.8% (active)
Cc1ccc(NC(=O)CC2S/C(=N/N=C3\CCCc4ccccc43)NC2=O)cc1 (stereo not drawn)	17.1% (active)
Cc1ccccc1OCC(=O)Nc1nnc(S(=O)(=O)N2CCCC2)s1	10.8% (active)
O=C(CCCN1C(=O)/C(=C\c2ccco2)SC1=S)Nc1cccc2ccccc12	13.7% (active)
Cc1ccc(CSc2nc(-c3ccccc3)c(C#N)c(=O)[nH]2)cc1	28.7% (active)
COc1cccc(-c2coc3cc4oc(=O)c(CC(=O)O)c(C)c4cc23)c1	11.6% (active)
Cc1cc(N2C(=O)C(O)=C(C(=O)c3ccc(C)o3)C2c2ccc(OCc3ccccc3)cc2)no1 (stereo not drawn)	23.8% (active)
COc1ccc(Br)cc1/C=N/Nc1ccc(S(=O)(=O)Nc2ccccc2C(=O)O)cc1[N+](=O)[O-]	71.3% (active)
CC(=O)Nc1ccc(S(=O)(=O)N(CCc2ccccc2)CC(=O)N/N=C/c2ccc(C(=O)O)cc2)cc1	5.27% (active)
Cc1ccc(S(=O)(=O)N2[C@@H](c3ccccc3F)C(C(=O)O)=CC[C@H]2c2ccc(Cl)cc2)cc1	29.3% (active)
Cc1cccc(OCC(=O)Nc2ccc(C(=O)O)cc2NC(=O)COc2cccc(C)c2)c1	11.1% (active)
COc1ccc(NS(=O)(=O)c2cc(C(=O)Nc3ccccc3C(=O)O)ccc2C)cc1	18.6% (active)
COc1ccc2[nH]c3c(C)c4cc[n+](C)cc4c(C)c3c2c1	61.2% (active)
O=C1CC(c2ccccc2)=NN1c1ccc([N+](=O)[O-])cc1	14.2% (active)
Cc1nnc(NC(=O)Nc2ccc(Cl)c(Cl)c2)s1	21.5% (active)
CCn1cc(C(=O)NCC2COc3ccccc3O2)c2cc(OC)c(OC)cc2c1=O (stereo not drawn)	0.88% (inactive)
CC(=N\NC(=O)c1cc(Br)ccc1O)/C(=N/O)C(=O)Nc1ccccc1	3.8% (inactive)
CC(C)c1nc(SCC(=O)Nc2cccc(C(=O)O)c2)c2c3c(sc2n1)CCCC3	20% (active)
CC1(C(=O)NS(=O)(=O)c2ccccc2)CCN1C(=O)Cc1ccc(-c2ccccc2)cc1 (stereo not drawn)	7.2% (active)

Compound	inhibition
Cc1cc(C)cc(Oc2c(C(F)(F)F)oc3cc(OCC(=O)O)ccc3c2=O)c1	4.02% (inactive)
Cc1ccc(SC(CC(=O)c2ccc(C(C)(C)C)cc2)C(=O)O)cc1 (stereo not drawn)	12.6% (active)
Cc1ccc(NC(=S)NNC(=O)CSc2nnc(SCc3ccccc3Cl)s2)cc1	18.8% (active)
CCCOc1ccc(Cn2c(O)cc(=O)[nH]c2=O)cc1	6.06% (active)
CN1CCN(S(=O)(=O)c2cccc(C(=O)Nc3sccc3C#N)c2)CC1	7.1% (active)
COC(=O)c1sc(-c2ccc(C(C)(C)C)cc2)cc1NC(=O)/C=C/C(=O)O	41.3% (active)
O=C(O)c1[nH]c2ccccc2c1C(c1cccc(O)c1)c1c(C(=O)O)[nH]c2ccccc12	12.6% (active)
N#Cc1c(NC(=O)C2CC(Cl)=CCC2C(=O)O)sc2c1CCCCC2 (stereo not drawn)	9.19% (active)
CCOC(=O)c1cc2cc(-c3c(C(=O)OCC)oc4cc(O)cc(O)c4c3=O)ccc2o1	10.2% (active)
Cc1c(C)c2c(OCC(=O)N[C@@H](C(=O)O)c3ccccc3)cc3c(c2oc1=O)CCC(C)(C)O3	12.5% (active)
O=C(COc1ccc([N+](=O)[O-])cc1)Nc1cccc(C(=O)Nc2ccccc2C(=O)O)c1	24.8% (active)
COc1cc(/C=C2/C(=O)NN(c3cccc(Cl)c3)C2=O)cc(Br)c1O	9.22% (active)
O=C(COc1ccccc1Cl)Nc1ccc(C(=O)c2ccc(C(=O)O)cc2)cc1	3.95% (inactive)
O=C(N[C@@H](Cc1c[nH]c2ccccc12)C(=O)O)OCC1c2ccccc2-c2ccccc21	23.8% (active)
O=C1c2cccc3cccc(c23)C(=O)N1CCCCCc1n[nH]c(=S)o1	6.52% (active)
C=CCSc1nsc(NC(=O)Nc2cccc(C(C)=O)c2)n1	16.3% (active)
Cc1oc2cc([N+](=O)[O-])c(O)c([N+](=O)[O-])c2c1C(=O)c1ccc(Br)cc1	15.8% (active)
CCc1ccc(N2CC(C(=O)Nc3ccc(S(=O)(=O)Nc4nccs4)cc3)CC2=O)cc1 (stereo not drawn)	16.7% (active)
NC(c1csc(NC(=O)Nc2cccc(C(F)(F)F)c2)n1)C1CCCCC1 (stereo not drawn)	4.91% (active)
CCOc1ccc(-n2c(SCC(=O)Nc3cc(C(=O)O)ccc3Cl)nc3ccccc3c2=O)cc1	19.2% (active)
CC(C(=O)Nc1ccc(O)c(C(=O)O)c1)N1C(=O)/C(=C/c2cccs2)SC1=S (stereo not drawn)	42.3% (active)

Compound	inhibition
CCn1c(SCC(=O)Nc2ccc(S(=O)(=O)Nc3onc(C)c3C)cc2)nnc1-c1ccccc1	6.29% (active)
COc1ccc(C(=O)Nc2cccc(/C=C(/CCC(=O)O)c3nc4ccccc4s3)c2)cc1	33.5% (active)
Cc1ccc(Cn2c(SCC(=O)N/N=C/c3ccccc3OCC(=O)O)nc3ccccc32)cc1	23% (active)
Cc1cc(NS(=O)(=O)c2ccc(NC(=O)CSc3nnc(-c4ccc(C(C)(C)C)cc4)n3Cc3ccco3)cc2)nc(C)n1	4.42% (active)
CCN(CC)C(=O)CSC(Nc1cccc(F)c1)=C(C#N)C#N	13.2% (active)
COc1cccc2sc(NNC(=O)c3nc4ccccc4s3)nc12	42.1% (active)
Cc1ccc(Nc2nc(CSc3nnnn3-c3ccccc3)cc(=O)[nH]2)cc1	16.6% (active)
Cc1ccc(C(C)C)c(OCCSc2nc3ccccc3n2CC(=O)O)c1	10.7% (active)
COc1ccc(S(=O)(=O)NC(=O)C2(C)CCN2C(=O)c2ccccc2CCc2ccccc2)cc1 (stereo not drawn)	6.35% (active)
CCOc1ccc(-n2c(O)c(/C=N/Nc3nnc(C)c(=O)[nH]3)c3ccccc3c2=O)cc1	22.9% (active)
COc1ccc(OCC(=O)Nc2nnc(-c3ccco3)s2)cc1	8.39% (active)
Cc1ccc(-c2nn(-c3ccccc3)cc2/C=C2\SC(=S)N(CCCCCC(=O)O)C2=O)o1	28.4% (active)
Cc1ccc(NC(=O)CSc2nc(CSc3ccc(C)cc3)cc(=O)[nH]2)cc1	16.7% (active)
Cc1cc(F)ccc1S(=O)(=O)Nc1ncnc2scc(-c3ccc(F)cc3)c12	34.7% (active)
O=C(Nc1ccccc1)Nc1nnc(COc2ccccc2F)s1	24.9% (active)
Cc1ccc(S(=O)(=O)Nc2nc3ccccc3s2)cc1[N+](=O)[O-]	6.62% (active)
CC(=O)Nc1ccc(S(=O)(=O)Nc2nc(-c3ccc(C(C)(C)C)cc3)cs2)cc1	30.7% (active)
O=c1cc(CN2CCN(S(=O)(=O)/C=C/c3ccccc3)CC2)c2ccc(O)cc2o1	13.1% (active)
CCCCCCC(=O)Nc1nc(C)c(-c2csc(Nc3cc(Cl)ccc3OC)n2)s1	11.6% (active)
Cc1ccc(S(=O)(=O)N2[C@@H](c3ccc(Br)cc3)C(C(=O)O)=C[C@H]2CC2CCCC2)cc1	34.4% (active)
